# Assay outcomes: PubChem BioAssay, National Center for Advancing Translational Sciences (NCATS)
# Pf growth 96h: Primary qHTS for delayed death inhibitors of the malarial parasite plastid, 96 hour incubation | P. falciparum luciferase reporter growth, 96 h | 320,000 tested, 6.9% active | Potency, µM (top dose mostly 28.7 µM), hits mostly inhibitors | AID 504834, 2011
#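 Erythrocytes infected with luciferase-expressing P. falciparum were dispensed at 2% hematocrit and 0.05% parasitemia (final), then incubated with compounds 96 hours at 37 C in 5% CO2. Luminescence after detection reagent addition reported growth.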
# SARS PLP yeast: qHTS of Yeast-based Assay for SARS-CoV PLP. S. cerevisiae expressing SARS-CoV PLpro, growth rescue. Potency, µM (series often up to 32.9 µM), hits mostly activators. 330,000 tested, 0.19% active; calls by dose curve; also: nearly all actives have a fitted effect of over 55% in size
# Pf growth 48h: Primary qHTS for delayed death inhibitors of the malarial parasite plastid, 48 hour incubation; P. falciparum luciferase growth in erythrocytes, 48 h; Potency, µM (titrated, usually from 28.7 µM), usual class: inhibitors; 310,000 tested, 5.9% active; AID 504832, 2011
#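 Luciferase-expressing parasites in RBCs, 2% Hct / 0.1% parasitemia final; RPMI 1640 + 0.5% Albumax; 37 C, 5% CO2, one generation; luminescence read-out, lower signal = inhibition.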
# AMA1-RON2 inh: qHTS for Inhibitors of AMA1-RON; Towards Development of Antimalarial Drug Lead: Primary Screen. AlphaScreen AMA1-biotinylated RON2 peptide binding. Potency, µM (top dose mostly 58.2 µM), most hits filed as inhibitors. 360,000 tested, 0.2% active; also: nearly all actives have a fitted effect of over 45% in size
#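 AMA1 (3D7) with his tag at 25 nM final met compounds first, then biotinylated RON2 peptide at 25 nM; detection used donor plus acceptor beads, 10 µg/mL apiece, read by AlphaScreen after 30 min at room temperature.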
# Hits are given with their value; . = inactive; ? = inconclusive; / = no result shown; [ ] = dose if it differs, or a comment. Rows were chosen to be rich in hits. Some 9.4% of all compounds tested hit in one or more screens of this group. Unless noted, calls follow the shape of the dose curve; as a rule, active = well fitted curve in the direction sought with a large enough effect; inconclusive = small, poorly fitted or top-dose-only effect, or another doubt; inactive = no such curve, though single readings can be large; an effect the other way counts as inactive or inconclusive.
SMILES,Pf growth 96h,SARS PLP yeast,Pf growth 48h,AMA1-RON2 inh
Cc1c(C(=O)N2CCC3(CC2)OCCO3)oc2ccccc12,.,.,.,.
CS(=O)(=O)Nc1ccc2c(c1)[C@@H]1C[C@@H](CC(=O)NCc3cccnc3)O[C@H](CO)[C@@H]1O2,/,/,/,.
O=C(c1ccc2nc[nH]c2c1)N1CCN(c2cccc(Cl)c2)CC1,5.9µM,.,13µM,.
CCc1cc(=O)oc2c(C)c(OCC(=O)N3CCCc4ccccc43)ccc12,/,.,12µM,.
Cc1cc(=O)n2c3ccccc3n(CC(O)CN3CCC(C)CC3)c2c1C#N (stereo not given),?,?,?,.
CC(=O)Nc1ccc(S(=O)(=O)Nc2nc3nc(-c4ccccc4)cc(-c4ccccc4)n3n2)cc1,?,.,.,.
COC(=O)c1c(C(=O)OC)c2cc(C(=O)c3ccccc3)ccn2c1Cl,?,.,?,.
O=C(CNc1ccccc1)N/N=C/c1ccc([N+](=O)[O-])o1,2.6µM,.,3.7µM,.
Cc1ccc(NC(=O)CSc2nn(-c3ccccc3)c(=S)s2)cc1S(=O)(=O)N(C)C,3.3µM,.,?,.
CCc1ccccc1N1CSC2=C(C#N)C(c3cc(OC)c(OC)cc3OC)CC(=O)N2C1 (stereo not given),.,.,13.1µM,.
CNC1(C)C2CCC(C2)C1(C)C (stereo not given),6µM,/,.,/
O=C(N[C@H]1CC[C@@H](CCNS(=O)(=O)c2ccccc2Cl)O[C@@H]1CO)c1ccccc1,/,/,/,.
COc1cc(NC(=O)c2cc(C)on2)cc(C(=O)Nc2cccc(C(F)(F)F)c2)c1,?,.,?,.
Nc1nonc1N/N=C/c1c(O)ccc2ccccc12,.,.,.,.
CCCN(CCC)S(=O)(=O)c1cc(Br)cc2c1N(C(=O)CC)CC2,?,/,1µM,.
NNC(=O)CN1C(c2ccc(Br)cc2)=Nc2ccc(Br)cc2C1c1ccccc1 (stereo not given),?,.,10µM,.
CCCn1cc(CN2CCC(Oc3ccc(C(=O)N4CCCC4)cc3)CC2)c(C)n1,10.4µM,.,.,.
COc1ccccc1CNC(=O)CCCn1nc(C)c2c(C)n(-c3ccccc3)nc2c1=O,11.7µM,.,.,.
CC(C)(C)OC(=O)NCCCC[C@H](NC(=O)c1nc[nH]c1C(=O)NCC(=O)OCc1ccccc1)C(=O)OC(C)(C)C,.,.,?,.
COc1ccc(Cl)cc1NC(=O)c1cc(-c2cc(C)ccc2O)n[nH]1,2.3µM,.,1.9µM,.
CCOCCCNC(=O)CSCc1nc(-c2ccc(SC)cc2)oc1C,.,.,.,.
COc1ccccc1CNC(=O)COC(=O)c1cc(-c2ccco2)nc2ccccc12,/,.,.,.
O=C(COC(=O)c1cccnc1Cl)NCCC1=CCCCC1,.,.,.,.
CCCNC(=O)Cc1c(OC)ccc2cc(Br)ccc12,.,.,.,.
COc1ccc(/C=N/N=C(\N)c2nonc2N)cc1,1.3µM,.,.,.
SMILES,Pf growth 96h,SARS PLP yeast,Pf growth 48h,AMA1-RON2 inh
CC(C)n1nccc1NS(=O)(=O)c1ccccc1,.,.,.,.
Nc1c(C(=O)CSc2nnc(COc3ccc(Cl)cc3)o2)c(=O)[nH]c(=O)n1C1CC1,10µM,.,?,.
Cc1cc(C(=O)OCC(=O)N2CC(C)OC(C)C2)c2ccccc2n1 (stereo not given),.,.,.,.
O=C(CCc1ccccc1)N1CCCN(C(=O)CCc2ccccc2)CC1,.,.,.,.
O=C(NC(=S)N1CCN(C/C=C/c2ccccc2)CC1)c1cccnc1,3.3µM,.,9.3µM,.
O=C(CSc1nnc(-c2ccccc2)c(-c2ccccc2)n1)NCc1ccco1,.,.,10.4µM,.
CCOC(=O)c1c(CSC(=N)N)n(-c2ccc(Br)cc2)c2cc(Br)c(OC(C)=O)cc12,?,.,1.85µM,.
CCC(CC)C(=O)Nc1ccc(Sc2ccc([N+](=O)[O-])cc2)cc1,?,.,7.4µM,.
CCC(c1ccc(O)c(O)c1)C(CC)c1ccc(O)c(O)c1 (stereo not given),/,/,/,25.1µM
CC[n+]1c(/C=C/N(C)c2ccccc2)oc2ccc(Cl)cc21,?,.,4.7µM,.
Cc1ccccc1OCCNC(=O)c1ccco1,.,.,.,.
Nc1ccc(-c2cc(-c3ccc(N)cc3)nc(-c3ccccc3)n2)cc1,.,.,.,.
COc1cccc(C2C(C(=O)OC(C)C)=C(C)N=c3s/c(=C\c4ccc(C(=O)O)cc4)c(=O)n32)c1 (stereo not given),?,.,?,.
C=CCn1c(=O)/c(=C/c2ccc(O)cc2)s/c1=C(/C#N)c1nnc2n1CCCCC2,?,.,?,.
CC(C)CC(NC(=O)CNC(=O)C1O[C@@H]2OC(C)(C)O[C@@H]2[C@H]2OC(C)(C)O[C@@H]12)C(=O)O (stereo not given in full),.,.,.,.
CCCNC(=O)C1CCN(S(=O)(=O)c2ccc(Br)cc2)CC1,.,.,4.7µM,.
O=[N+]([O-])c1cccnc1N1CCC(c2cc(-c3ccc(Cl)cc3Cl)n[nH]2)CC1,/,.,?,.
CCN(CC)C(=O)C(=O)c1cc(C)n(-c2ccc(F)cc2)c1C,.,.,.,.
CC(C)(C)OC(=O)CNC(=O)c1[nH]cnc1C(=O)N[C@@H](CCCCNC(=O)OC(C)(C)C)C(=O)OC(C)(C)C,?,.,?,.
O=[N+]([O-])c1ccc(S(=O)(=O)NCC(c2cccnc2)N2CCc3ccccc32)cc1 (stereo not given),15µM,.,12µM,.
OCCn1cnc2c(SCc3ccccc3)ncnc21,/,/,/,.
COc1ccccc1OC(C)C(=O)N1CCc2ccccc21 (stereo not given),.,.,10.4µM,.
Cc1ccccc1C(=O)N1CCc2cc(-c3nc(NC(=O)Cc4ccc5c(c4)OCO5)sc3C)ccc21,.,.,?,.
CN(C)S(=O)(=O)N1CCN(c2ccnc3cc(Cl)ccc23)CC1,.,.,.,.
CC(NC(=O)c1ccc([N+](=O)[O-])o1)C12CC3CC(CC(C3)C1)C2 (stereo not given),.,.,6.6µM,.
SMILES,Pf growth 96h,SARS PLP yeast,Pf growth 48h,AMA1-RON2 inh
CC1=C(n2nnc([N+](=O)[O-])n2)C(c2cccnc2)C(C#N)=C(N)O1 (stereo not given),?,.,13µM,.
Cc1cc(C)cc(NC(=O)C(OC(=O)c2ccc(NC(=O)CC#N)cc2)c2ccccc2)c1 (stereo not given),10µM,.,10µM,.
CS(=O)(=O)Nc1ccc(C(=O)NCCSCc2ccccc2)cc1,13µM,.,?,.
Cn1ccc2c(N3CCCCCC3)cc3c(c21)C1CCC3O1 (stereo not given),/,/,/,32µM
COc1ccc(S(=O)(=O)NCc2cccnc2)cc1C(=O)Nc1ccccc1,10µM,.,.,.
Fc1ccccc1CCNc1c2c(nc3ncnn13)CCCC2,.,.,.,.
Cc1noc(C)c1COc1ccccc1C(=O)NC(C)CCc1ccccc1 (stereo not given),/,/,/,.
CC(C)CNS(=O)(=O)c1ccc(OCC(=O)Nc2ccc3c(c2)OCCO3)cc1,?,.,.,.
